# TDP1 inh: inhibitors of human tyrosyl-DNA phosphodiesterase TDP1; Q9NUW8; recombinant TDP1, AlphaScreen DNA substrate cleavage; 350,000 tested, 0.28% active; Potency, µM (titrated, usually from 130 µM), for the others: at the highest dose activity change, negative = inhibition, most hits filed as inhibitors; AID 485290; note: nearly all actives have a fitted effect of over 40% in size
#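 E. coli-derived human Tdp1, 1 nM final. Cpd preinc 15 min RT; substrate 15 nM final, 5 min RT; AS bead mix 10 ug/ml final, 10 min RT. Signal loss = tyrosine-FITC cleavage. No-enzyme wells = max signal.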
# RECQ1 helicase: inhibitors of human RECQ1 DNA helicase | P46063 | RECQ1 DNA unwinding, red fluorescence kinetic read | Potency, µM (highest dose often 57.3 µM), inactives show top-dose activity, negative = inhibition, usual class: inhibitors | 240,000 tested, 0.54% active | AID 2549;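 note: plate controls were vehicle for no effect and no enzyme for full effect; nearly all actives have a fitted effect of over 30% in size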
#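 RECQ1T1 50 nM; forked duplex (20 bp + 30-nt ss tails) 200 nM, ATP 2 mM final; pH 8.0, 2 mM MgCl2, 2.5 ug/ml poly(dI-dC); 15 min compound preincubation; discontinuous kinetic read over 2 h at RT.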
# APEX1 inh: blocks human APE1 abasic DNA cleavage; P27695; recombinant APE1, TAMRA/BHQ-2 abasic DNA cleavage fluorescence; Potency, µM (highest dose often 65.8 µM), without a hit: at the top dose activity change, negative = inhibition, usual class: inhibitors; 350,000 tested, 0.35% active; AID 2517;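 note: plate controls were vehicle for no effect and reference inhibitor for full effect; nearly all actives have a fitted effect of over 55% in size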
# Target sequence (P27695 whole entry, looked up): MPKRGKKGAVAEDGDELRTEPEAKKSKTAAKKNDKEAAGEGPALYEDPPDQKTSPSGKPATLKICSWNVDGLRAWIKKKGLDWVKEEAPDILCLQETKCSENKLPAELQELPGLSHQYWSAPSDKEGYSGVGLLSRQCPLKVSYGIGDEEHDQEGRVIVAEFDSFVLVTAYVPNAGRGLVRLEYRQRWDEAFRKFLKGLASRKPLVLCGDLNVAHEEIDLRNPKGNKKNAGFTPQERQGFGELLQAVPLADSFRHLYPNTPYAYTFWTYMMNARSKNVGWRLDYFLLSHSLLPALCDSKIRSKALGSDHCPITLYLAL
#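 Compound pre-exposure to 0.75 nM APE1, 15 min at ambient temperature. Reaction initiated with 50 nM TAMRA/BHQ-2 THF substrate, read immediately in kinetic mode, 525 nm excitation, 598 nm emission.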
# KDM4E inh: blocks human JMJD2E demethylase activity. B2RXH2. JMJD2E catalytic domain, FDH-coupled NADH fluorescence (FDH is formaldehyde dehydrogenase). Potency, µM (highest dose often 57.1 µM), inactives show at the top dose activity change, negative = inhibition, most hits filed as inhibitors. 230,000 tested, 1.6% active; active = well fitted inhibition curve with a large enough effect, not every such curve was filed as active; inconclusive = small, poorly fitted or top-dose-only effect, or another doubt; inactive = no such curve, though single readings can be large or run the other way;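 note: 0% = wells with enzyme and -100% = buffer wells without enzyme; nearly all actives have a fitted effect of over 50% in size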
# Target sequence (B2RXH2 1-337 limits assumed): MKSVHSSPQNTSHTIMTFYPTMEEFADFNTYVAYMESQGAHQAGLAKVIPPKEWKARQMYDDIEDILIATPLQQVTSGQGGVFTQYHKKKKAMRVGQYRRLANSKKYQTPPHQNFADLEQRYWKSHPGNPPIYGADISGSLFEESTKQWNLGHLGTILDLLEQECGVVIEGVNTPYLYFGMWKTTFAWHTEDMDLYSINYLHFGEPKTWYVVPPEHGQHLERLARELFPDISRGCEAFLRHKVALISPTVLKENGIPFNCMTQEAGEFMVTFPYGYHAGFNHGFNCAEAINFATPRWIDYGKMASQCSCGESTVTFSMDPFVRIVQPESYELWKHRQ
# L3MBTL1 block: inhibitors of human L3MBTL1; AlphaScreen L3MBTL1–H3K9me1 peptide binding; Potency, µM (top dose mostly 57.1 µM), without a hit: at the top dose activity, negative = inhibition, hits mostly inhibitors; 230,000 tested, 0.66% active; note: nearly all actives have a fitted effect of over 60% in size
#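 AlphaScreen assay: L3MBTL1 (50 nM final) was preincubated 30 min at room temperature with biotinylated H3(1-15)K9me1 peptide (75 nM final), then 30 min with library compounds; streptavidin donor and nickel chelate acceptor beads (10 ug/mL final) added, 30 min dark.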
# BLM inh: Bloom syndrome helicase (human) inhibition. P54132. recombinant BLM DNA unwinding, fluorescence dequenching. Potency, µM (series often up to 56.1 µM), for the others: at the highest dose activity change, negative = inhibition, most hits filed as inhibitors. 350,000 tested, 0.2% active. AID 2528;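 note: plate controls were vehicle for no effect and no enzyme for full effect; nearly all actives have a fitted effect of over 35% in size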
# Numbers without * were called inactive; i = inactive; u = inconclusive; x = no result given; [ ] = dose if it differs, or a comment. This excerpt belongs to a sample that is enriched for hits. Unless noted, calls come from the whole dose curve; as a rule, active = well fitted curve in the direction sought with a large enough effect; inconclusive = small, poorly fitted or top-dose-only effect, or another doubt; inactive = no such curve, though single readings can be large; an effect the other way counts as inactive or inconclusive. Unless noted, % is set by controls: 0 for no effect and ±100 for the full control effect; potency is the fitted concentration of half-maximal effect.
SMILES,TDP1 inh,RECQ1 helicase,APEX1 inh,KDM4E inh,L3MBTL1 block,BLM inh
CO/N=C\c1ccc(C(=O)N2[C@H](c3ccc(C)cc3)[C@@H](C)CC[C@H]2C(=O)OC)cc1,4.8%[21 µM],i[11.5 µM],-5.1%[12.4 µM],x,x,-0.4%[12.4 µM]
CCN(CCN(C)C)C(=O)c1ccc2c(c1NCCO)C(=O)c1ccccc1C2=O,9.9%,1.7%,7.9%,u,x,17.8µM*
COc1ccc(CNC(=O)COC(=O)c2cc(C)nc3ccccc23)cc1,1.6%,x,-19.7%,x,1.3%,x
CC(NC(=O)C1CCCN1C(=O)CN)C(=O)O (stereo not given),0.3%,-7.9%,4.9%,x,x,-0.3%
CN(C)Cc1c(O)ccc2c3c(c(=O)oc12)CCCCC3,3.9%,-6.3%,1.3%,u,x,1.0%
CCCCCOc1ccc(/C=c2\sc3nc(=O)c(-c4ccccc4)nn3c2=O)cc1OC,5.3%,-16.2%,u,-2.1%,-0.6%,0.4%
CCOc1ccc(NC(=O)Cc2ccccc2)c([N+](=O)[O-])c1,3.0%,-6.1%,1.6%,1.6%,5.01µM*,-1.2%
COc1cc2oc(-c3ccccc3)cc(=O)c2cc1OC,12.4%[56.1 µM],-5.9%,-4.1%,u,x,7.2%
Cn1ccc2c(OCC(=O)NCc3ccccc3Cl)cccc2c1=O,5.2%,x,x,x,x,-0.9%
C/C(N)=C(/C#N)C(=O)CSc1nnnn1-c1ccc(C)cc1,6.9%,20µM*,-2.8%,2.0%,-1.6%,-7.1%
C[C@@H]1Cc2c(O)c(O)cc(O)c2C(=O)O1,x,i,u,2µM*,x,0.6%
C/C1=C2/[N-]C(C(CC(N)=O)[C@@]2(C)CCC(=O)NCC(C)OP(=O)([O-])O[C@H]2[C@@H](O)[C@@H](n3cnc4cc(C)c(C)cc43)O[C@@H]2CO)[C@]2(C)N=C(/C(C)=C3N=C(/C=C4N=C1C(CCC(N)=O)C\4(C)C)[C@@H](CCC(N)=O)[C@]\3(C)CC(N)=O)[C@@H](CCC(N)=O)[C@]2(C)CC(N)=O.CC(=O)O.[Co] (stereo not given in full),x,x,x,x,x,25.1µM*
COc1ccc(-n2c(-c3ccccc3)cc3c2CCCC3=O)cc1,-3.8%,-6.8%,0.7%,4.6%,31.6µM*,-4.7%
C=CCNC(=O)CSc1nc2cc(C(=O)OCC)ccc2n1CC,7.8%,-14.8%,-6.5%,-1.7%,x,2.2%
N=C(N)SCCN=C(N)N,13.4%,-5.5%,1.2%,x,x,-0.8%
CC[n+]1ccc2cc(OC)c(OC)cc2c1Cc1ccc(OC)c(OC)c1,8.7%,i,20.5%,25.1µM*,14.0%,-14.6%
CCN(CC)c1ccc(N=Nc2ncn[nH]2)cc1,8.0%,-14.5%,-3.7%,14.1µM*,-10.1%,-4.4%
Cc1ccc(C(=O)OC(C)C(=O)c2cc(C)c(C)cc2C)o1 (stereo not given),56.2µM*,x,u,x,x,-10.5%
CC(C)(C)n1ncc2c(=O)n(Cc3ccc(C#N)c(F)c3)cnc21,x,x,-8.6%,x,x,x
COc1ccc2c(c1)c(C(=O)N/N=C/c1ccc(O)c(O)c1)c(C)n2C,3.1%,i,-4.3%,14.1µM*,-4.3%,-1.5%
O=[N+]([O-])c1ccc(O)c(/C=N/NC(=S)Nc2ccc(Cl)cc2Cl)c1,11.6%,-24.6%,9.0%,8.91µM*,x,-25.8%
COc1cccc(/C=N/Nc2ncnc3scc(-c4ccccc4)c23)c1O,10.1%,-28.5%,5.8%,14.1µM*,31.6µM*,-4.8%
CCOC(=O)c1c(/N=C/c2ccc(OC)cc2O)sc2c1CCN(C)C2,1.2%,u,6.8%,u,25.1µM*,-6.4%
O=C(O)c1ccc(Nc2nc(-c3cc4ccccc4oc3=O)cs2)cc1O,79.4µM*,-29.2%,-6.6%,20µM*,u,-29.4%
O=C(N/N=C/c1cc([N+](=O)[O-])ccc1O)NC12CC3CC(CC(C3)C1)C2,8.1%,-1.1%,-3.8%,-11.3%,-3.7%,1.4%
SMILES,TDP1 inh,RECQ1 helicase,APEX1 inh,KDM4E inh,L3MBTL1 block,BLM inh
CCc1ccc(CNC(=O)Cn2nc(C)c3nn(-c4ccc(Cl)cc4)c(C)c3c2=O)cc1,2.7%,x,x,x,x,-5.6%
O=C(CN1C(=O)C2(SCC(=O)N2c2ccc(F)cc2)c2ccccc21)NCCc1ccccc1 (stereo not given),1.1%,x,x,x,x,-3.7%
Cn1c(-n2cccc2)c(-c2c(-c3ccccc3)[nH]c3c2c(=O)[nH]c(=O)n3C)c(=O)[nH]c1=O,u,x,u,x,14.1µM*,-17.9%
CCOC(=O)C1=C(N)n2c(s/c(=C/c3ccccc3)c2=O)=C(C(=O)OCC)C1c1ccccc1 (stereo not given),-1.9%,-4.6%,-0.4%,3.8%,-3.7%,1.7%
COc1ccc(OC)c(Nc2nc(NCc3ccco3)c3ccccc3n2)c1,x,x,-7.7%,x,-10.4%,28.2µM*
COc1ccc(NS(=O)(=O)c2ccc3c(c2)CCN3C(=O)CCC(=O)O)cc1OC,x,x,45.3%,x,x,-0.2%
N#CC1=C(N)SC(N)=C(C#N)C1c1ccc(C(F)(F)F)cc1,6.9%,i,12.9%,12.6µM*,0.0%,-9.6%
COc1cc(C2CC(=O)Oc3cc(C)c(Cl)cc32)cc(OC)c1OC (stereo not given),5.1%,4.8%[81.1 µM],u,x,x,-7.5%[75.6 µM]
Cc1ccc(C(=O)C(c2ccccc2)N2Cc3ccccc3C2=N)cc1 (stereo not given),4.2%,-9.1%,-1.6%,6.31µM*,u,-8.3%
O=[N+]([O-])c1cccc(N/N=C/c2cc([N+](=O)[O-])ccc2O)c1,4.2%,-6.9%,2.9%,1.7%,-8.6%,-6.8%
N#CCC(=O)Nc1ccc(C(=O)OCC(=O)N2CCN(C(=O)c3ccco3)CC2)cc1,44.7µM*,x,u,x,u,x
CCOC(=O)C1=C(SCC)c2cc3c(n2C1=O)CCCC3,10.0%,1.1%,u,5.5%,25.1µM*,-9.0%
CC(C)(C)c1ccc(C(=O)N2CCNCC2)cc1,2.9%,-8.2%,1.8%,-0.7%,x,1.9%
c1coc(-c2nc(-c3ccco3)c(-c3ccco3)nc2-c2ccco2)c1,3.16µM*,3.98µM*,1.41µM*,u,10µM*,14.1µM*
O=C1C(O)=C(O)C(=O)C(O)=C1O,x,-16.8%,10µM*,12.6µM*,x,u
CCCCNC(=O)C1CCC(Cn2c(=O)c3sccc3n(CC(=O)Nc3ccccc3)c2=O)CC1 (stereo not given),5.8%,x,x,x,x,-2.6%
CCOC(=O)N1CCC(N2Cc3cccc(C(=O)NCc4ccc(OC)cc4)c3C2=O)CC1,2.6%,-3.7%,3.8%,2.0%,u,-19.2%
Cc1cc(C(=O)O)ccc1-c1ccc(/C=C2\SC(=O)N(CC(=O)Nc3ccc4c(c3)OCO4)C2=O)o1,8.91µM*,x,6.7µM*,x,x,11.2µM*
CCOC(=O)C1CCN(C2=C(NS(=O)(=O)c3ccc(Cl)cc3)C(=O)c3ccccc3C2=O)CC1,x,-14.7%,-3.3%,-3.2%,u,-13.3%
COc1ccc(CN2C(=O)/C(=C/c3ccc(-c4ccc(Cl)c(C(=O)O)c4)o3)SC2=S)cc1,-5.3%,-15.6%,u,12.4%,x,2.4%
COC(=O)c1ccn(CC(=O)NC2CCCCC2)n1,28.2µM*,x,29.9µM*,x,x,-2.2%
COC(=O)c1c(C)c2c(C)cc3ccccn3c-2c1C(=O)OC,10.9%,-0.8%,-1.4%,9.0%,x,-0.2%

# Assay outcomes deposited in PubChem BioAssay by National Center for Advancing Translational Sciences (NCATS).
